Measles CPE: compounds protecting cells from measles virus cytopathic effect, primary screen, measles RdRp inhibitor project, single point, MLSMR library, absorbance; 140,000 compounds, 1.5% hits; protection (pct of control), % at 4 µM; AID 841, 2007; Measles virus-infected cells, CPE protection; in the data active = protection mostly above about 24%, no sharp cut-off; inactive = mostly below about 26%
cytoskel mod: modifiers of F-actin cytoskeleton organization, primary screen, imaging, HUVEC, phalloidin staining, high-content imaging | HUVEC TNFa F-actin phalloidin imaging | inhibition, % at 2 µM | 91,000 compounds, 0.18% hits | AID 836, 2007;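 active = inhibition above the batch mean plus 3 SD and confirmed as a hit by visual image inspection, cut at about 30% in these data, passing the limit was not always enough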
The depositor's hits bear a star. Sampled rows, rich in hits. Any-hit rate of the full collection: about 1.5%.

Screening Cc1cccc2nc(CSc3ccccc3C(=O)O)cn12 returned Measles CPE 54.2*.
Cc1cc(Cl)ccc1OC(C)C(=O)N1CCCN(C(=O)C(C)Oc2ccc(Cl)cc2C)CC1 (stereo unspecified) was read as Measles CPE 7.8 and cytoskel mod -15.4.
Screening O=C(NNS(=O)(=O)c1ccc2ccccc2c1)c1cccs1 returned Measles CPE 28.5.
CCOC(=O)c1cccnc1SCC(=O)NCc1ccccc1 was read as Measles CPE 16.1 and cytoskel mod 13.9.
Screening COc1ccccc1S(=O)(=O)Cc1ccc(C(=O)NC2CCCCC2)o1 returned cytoskel mod 2.2.
Screening Cc1nnc(SC(C)C(=O)Nc2ncc(Cl)cc2Cl)n1Cc1ccccc1 (stereo unspecified) returned Measles CPE 13.1 and cytoskel mod 0.8.
`Cc1ccc(C)c(C2=CSC3=NCCN23)c1` gave Measles CPE 4.2 and cytoskel mod -25.4.
O=C(Nc1ccc(N2CCCC2)c(Cl)c1)c1cccnc1 was read as Measles CPE 3.1 and cytoskel mod 1.4.
CC12CCC(C(=O)Nc3ncc([N+](=O)[O-])s3)(OC1=O)C2(C)C (stereo unspecified) was read as Measles CPE 14.7 and cytoskel mod 6.3.
For COc1ccc(/C=N/Nc2c(Cl)cc(Cl)cc2Cl)cc1CN1CCOCC1 the results were Measles CPE 12.3.
Screening CC(C)(C)SCCNC(=O)Nc1ccccc1 returned Measles CPE 34.8*.
CCC(Oc1ccccc1)C(=O)Nc1cc(C)on1 (stereo unspecified) was read as Measles CPE 15.6 and cytoskel mod -10.1.
For Cc1ccc(CNC(=O)Cn2ccc3ccccc3c2=O)o1 the results were Measles CPE 15.1 and cytoskel mod 35.8*.
CC(=O)NC(Cc1ccccc1)C(=O)OCC(=O)c1ccc(Cl)cc1 (stereo unspecified) was read as Measles CPE 4.6.
`O=C(NCC1CCCO1)C(=O)NCC(c1ccco1)N1CCN(c2ccccc2F)CC1` (stereo unspecified) gave Measles CPE 26.4.
For COC(=O)COc1ccc(S(=O)(=O)N2CCN(c3ccccc3F)CC2)cc1C the results were Measles CPE 27.0* and cytoskel mod 17.9.
CC(Sc1nc2c(c(=O)n(C)c(=O)n2C)n1Cc1cc2c(cc1Cl)OCO2)C(=O)O (stereo unspecified) was read as Measles CPE 53.1* and cytoskel mod -12.1.
Screening Cc1ccc(-n2c(SCc3nc4ccccc4c(=O)[nH]3)nnc2-c2ccccc2O)cc1 returned Measles CPE 6.4.
`CCOc1ccc(NC(=S)Nc2cc(OC)c(Cl)cc2OC)cc1` gave Measles CPE 11.0.
Screening CCOC(=O)C1CCN(C(=O)c2ccccc2NS(=O)(=O)c2ccc(F)cc2)CC1 returned Measles CPE 8.3.
For O=C(O)COc1ccc(NC(=O)c2cccs2)cc1 the results were Measles CPE 48.4*.
Cc1cccc(NN=C2c3ccccc3-c3ccccc32)c1 was read as Measles CPE 9.9.
Screening C=CCc1cc(Cl)ccc1OCCOCCNCCOC returned Measles CPE 1.2.
For O=C(/C=N/O)NCc1cccnc1 the results were Measles CPE 1.6 and cytoskel mod 52.9.
`CCOc1ccc2nc(NS(=O)(=O)Cc3ccccc3)sc2c1` gave Measles CPE 5.9 and cytoskel mod 6.8.
O=C(Nc1ccc2oc(-c3ccncc3)nc2c1)c1cccs1 was read as Measles CPE 42.3* and cytoskel mod 3.3.
`NC(=O)CC[C@@H]1NC(=O)[C@H](CO)NC(=O)c2cc([N+](=O)[O-])cc(I)c2NCC[C@@H](C(N)=O)NC(=O)[C@H](Cc2ccc(O)cc2)NC1=O` gave Measles CPE 10.4.
For Cc1ccc(/C(O)=C2\C(=O)C(=O)N(Cc3cccnc3)C2c2ccccc2[N+](=O)[O-])cc1 (stereo unspecified) the results were Measles CPE 6.5.
COCCN(CCOC)c1nc(S(=O)(=O)c2ccc(C)cc2)c(Cl)s1 was read as Measles CPE 28.3* and cytoskel mod 19.9.
For C/C(Cn1nnc([N+](=O)[O-])n1)=N\NC(=O)c1ccccc1Cl the results were Measles CPE 49.8* and cytoskel mod -4.6.
`Cc1ccc(C)c(N2CCN(c3cnn(-c4nc5ccccc5s4)c(=O)c3Cl)CC2)c1` gave Measles CPE 3.4.
`CCOC(=O)c1c(NC(=O)COC(=O)c2ccccn2)sc2c1CCC2` gave Measles CPE 10.5.
Cc1ccccc1NC(=S)NC(=O)c1cncc(Br)c1 was read as Measles CPE 5.7.
`O=C(N/N=C/c1cccc([N+](=O)[O-])c1)C1CC1c1ccccc1` (stereo unspecified) gave Measles CPE 4.1.
For CCCn1c(SCC(=O)Nc2nc(C)c(C(=O)OC)s2)nnc1C(C)C the results were Measles CPE 31.3* and cytoskel mod 7.6.
For Cc1cc(/C=C2/NC(=O)N(Cc3ccccc3F)C2=O)c(C)n1C(C)C the results were Measles CPE 3.7.
CCN(CC)C(=O)Cn1cnc2c1c(=O)n(C)c(=O)n2C was read as Measles CPE 43.7* and cytoskel mod -3.3.
O=C(COc1ccccc1Br)NCc1ccccn1 was read as Measles CPE 63.4*.
For CCN(CC)S(=O)(=O)c1cccc(C(=O)N2CC(O)CC2C(=O)OC)c1 (stereo unspecified) the results were Measles CPE 12.7 and cytoskel mod 10.2.
Screening c1ccc(Cn2ccc(-c3cnc(-c4ccccc4)s3)n2)cc1 returned Measles CPE 4.9.
`COC(=O)c1ccccc1NC(=S)N(Cc1ccc2c(c1)OCO2)Cc1cc2cc(OC)ccc2[nH]c1=O` gave Measles CPE 8.2.
`Nc1cc(C(F)(F)F)cc2c1SCC(=O)N2` gave Measles CPE 3.8.
Cc1cc(C)n(-c2nc3ccccc3nc2N2CCC(C)CC2)n1 was read as Measles CPE 3.6 and cytoskel mod -9.4.
C=CCc1cc(OC)ccc1OCCOCCC(C(=O)OCC)C(=O)OCC was read as Measles CPE 21.2*.
O=C(Nc1ccccc1C(=O)Nc1ccc2c(c1)OCO2)c1ccco1 was read as Measles CPE 24.9* and cytoskel mod -6.4.
O=C(c1cccc(S(=O)(=O)N2CCc3ccccc3C2)c1)N1CCN(c2ccc(O)cc2)CC1 was read as Measles CPE 13.1.
C[N+](C)(C)CCCCCCC(=O)/C=N/O was read as Measles CPE 16.6.
Screening CC1/C(=N/O)CC(c2ccccc2)NC1c1ccccc1 (stereo unspecified) returned Measles CPE 22.9 and cytoskel mod 8.8.
For O=[N+]([O-])c1cnccc1Nc1ccc(F)cc1 the results were Measles CPE 6.3 and cytoskel mod 84.7*.
Screening COc1cc(C=NCC2OCCc3ccccc32)cc(OC)c1 (stereo unspecified) returned Measles CPE 8.1.
CCOc1ccc(NC(=O)Cn2nnc(-c3ccccc3F)n2)cc1 was read as Measles CPE 14.0 and cytoskel mod -19.6.
For Cc1n[nH]c(=O)nc1NCCN(C)C the results were Measles CPE 7.8 and cytoskel mod 8.2.
Cc1ccccc1Nc1nc2ccccc2s1 was read as Measles CPE 43.2*.
`CCc1ccc2[nH]c(=O)c(CN(Cc3ccccc3)C(=O)Nc3ccccc3OC)cc2c1` gave Measles CPE 5.0 and cytoskel mod 12.4.
